# Only some compounds are listed: those with a hit (about 1.9% of all), similar ones and a draw of the others.
# sEH act = activators of human soluble epoxide hydrolase; AID 717; activation, % at 2 µM; 91,000 tested, 0.04% active; purified human sEH enzymatic activity, activator screen; in the data active = activation above about 37%
# Target sequence (P34913 whole entry, looked up): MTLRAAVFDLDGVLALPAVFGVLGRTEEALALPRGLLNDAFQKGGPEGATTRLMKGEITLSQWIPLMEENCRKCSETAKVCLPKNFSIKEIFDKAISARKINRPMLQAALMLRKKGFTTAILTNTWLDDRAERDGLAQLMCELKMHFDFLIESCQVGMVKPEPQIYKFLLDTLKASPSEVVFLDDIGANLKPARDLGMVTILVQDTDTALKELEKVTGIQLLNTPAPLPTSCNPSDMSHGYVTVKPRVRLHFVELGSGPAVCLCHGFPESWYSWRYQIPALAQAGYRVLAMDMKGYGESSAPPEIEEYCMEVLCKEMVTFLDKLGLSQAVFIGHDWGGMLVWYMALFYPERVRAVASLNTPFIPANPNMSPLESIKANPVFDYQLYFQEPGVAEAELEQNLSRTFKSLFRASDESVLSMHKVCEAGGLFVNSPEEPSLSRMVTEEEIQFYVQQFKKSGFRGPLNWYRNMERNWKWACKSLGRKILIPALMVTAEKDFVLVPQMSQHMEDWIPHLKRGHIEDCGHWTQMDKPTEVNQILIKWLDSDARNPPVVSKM
# sEH inh = inhibitors of human soluble epoxide hydrolase; recombinant human sEH enzymatic activity assay; inhibition, % at 2 µM; 91,000 tested, 0.34% active; P34913; in the data active = inhibition above about 80%
# Measles CPE = protection of cells from measles virus | Measles virus-infected cells, CPE protection, absorbance | protection (pct of control), % at 4 µM | 140,000 tested, 1.5% active; in the data active = protection mostly above about 24%, no sharp cut-off; inactive = mostly below about 26%
# Calb biofilm kill = kills Candida albicans biofilms; inhibition, % at 6 µM; 85,000 tested, 0.14% active; C. albicans biofilm + clotrimazole, Alamar Blue;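 active = inhibition above 20%; inactive = inhibition below 20%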;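 note: preformed 24 hr biofilms exposed to compound for 48 hr; 0% = biofilm without compound and 100% = blank killed by clotrimazole plus chlorhexidine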
# cytoskel mod = cytoskeleton assembly modification; AID 836; inhibition, % at 2 µM; HUVEC TNFa F-actin phalloidin imaging, high content; 91,000 tested, 0.18% active;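 active = inhibition above the batch mean plus 3 SD and confirmed as a hit by visual image inspection, cut at about 30% in these data, passing the limit was not always enough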
# Numbers without * were called inactive; · = not tested or not shown.
SMILES,sEH act,sEH inh,Measles CPE,Calb biofilm kill,cytoskel mod
Clc1ccc(-n2ncc3c(NCC4CCCO4)ncnc32)cc1 (stereo unspecified),·,·,17.2,23.0*,·
Cc1ccc(NS(=O)(=O)c2ccc(OCC(=O)NCc3ccco3)cc2)cc1,-4.0,3.6,53.3*,7.6,16.8
O=C(NC1CCCCCCC1)C1CCN(c2nc3ccccc3o2)CC1,-93.2,93.1*,3.4,0.5,18.7
Cc1ccc(S(=O)(=O)NC2=NCCC2)cc1,-11.6,10.4,8.8,2.7,14.1
O=C(CCc1ccccc1)Nc1ccc(NC(=O)c2ccco2)nc1,-3.5,4.2,25.4*,8.8,-4.2
CC(=O)c1c(OC(=O)c2ccc(C)cc2)c2ccccc2n1C,4.1,-4.5,71.2*,·,-23.5
Cc1nc(-c2cccnc2)sc1C(=O)Nc1ccc(C(F)(F)F)cc1,-19.5,19.2,11.6,·,23.2
CCCC(c1nnnn1Cc1ccco1)N1CCN(C(=O)c2ccco2)CC1 (stereo unspecified),-14.8,15.1,44.0*,-1.2,14.6
CCc1cccc(C)c1NC(=O)c1ccoc1C,1.2,-3.2,43.8*,9.3,17.1
Cc1nn(CCC(=O)NNC(=S)NCC(C)C)c(C)c1Br,4.7,-2.8,32.9*,·,17.9
Cc1ccn2c(Nc3ccccc3C)c(-c3ccncc3)nc2c1,·,·,8.9,·,·
COc1cc(CCN2C(=O)N[C@@H](CCc3ccccc3)C(C(C)=O)=C2C)cc(OC)c1OC,·,·,28.8*,·,·
Cn1c(Sc2ccc(C(F)(F)F)cc2[N+](=O)[O-])nnc1-c1ccccc1,6.0,-7.6,27.4,·,-9.1
Cc1cccc(S(=O)(=O)N(CC(=O)Nc2ccccc2C)Cc2ccco2)c1,13.1,-9.8,9.1,38.5*,2.6
CCCCCNC(=O)N[C@H](C(=O)O)C(C)C,·,·,6.9,·,·
CCCCC(c1nnnn1Cc1ccco1)N1CCN(C(=O)c2ccco2)CC1 (stereo unspecified),14.2,-13.8,39.5,0.4,8.8
COCCCNC(=O)CN(c1ccc(OC)cc1)S(=O)(=O)c1ccc(NC(C)=O)cc1,1.1,-1.6,53.4*,·,0.7
Cc1ccc(N2CCN(C3=NC(=O)/C(=C\c4cn[nH]c4-c4ccccc4)S3)CC2)cc1,·,·,9.4,·,·
O=C(/C=C/c1ccc(S(=O)(=O)NCc2ccco2)cc1)NCc1ccccc1Cl,·,·,6.5,·,·
O=c1[nH]c2ccc(Br)cc2c(-c2ccccc2)c1CN1CCOCC1,0.8,-1.6,23.4,6.7,2.6
Cc1cccc(NC(=S)NC(=O)c2ccco2)n1,·,·,4.4,·,·
COc1ccc(OCC(=O)Nc2ccccc2O)cc1,4.0,-4.9,20.3,81.8*,4.2
Cc1nc(N/C(N)=N/S(=O)(=O)c2ccc([N+](=O)[O-])cc2)nc2ccccc12,·,·,9.4,·,·
CCOC(=O)CSc1nc2ccccc2c(=O)n1CC1CCC(C(=O)NCc2ccco2)CC1 (stereo unspecified),-82.5,82.4*,9.3,-3.3,-5.1
O=C(CCCN1C(=O)c2ccccc2C1=O)Nc1ccc(S(=O)(=O)N2CCCCC2)cc1,-88.8,89.0*,5.6,3.5,20.0
SMILES,sEH act,sEH inh,Measles CPE,Calb biofilm kill,cytoskel mod
O=C(NCCC1=CCCCC1)C1CCCN(c2nc3ccccc3o2)C1 (stereo unspecified),-96.5,96.4*,11.4,3.8,15.7
Cc1cc2c(cc1C)/C(=C\C(N)=O)NC(C)(C)C2,·,·,44.4*,3.3,·
O=C(NNc1ccc([N+](=O)[O-])cc1)C12CC3CC(CC(C3)C1)C2,-34.9,37.5,16.1,·,19.9
O=C1c2ccccc2C(=O)N1/N=C/c1ccc(O)c(O)c1,·,·,4.3,·,·
Nc1nc2n(n1)C(c1cccc(Br)c1)CC(c1ccc(F)cc1)N2 (stereo unspecified),26.4,-26.5,15.5,8.4,-19.3
CCc1cc(OCCCCNCc2ccccc2)ccc1Cl,·,·,1.8,·,·
CC1(C)CC(=O)c2cc(OCC(=O)NCCCN3CCN(c4ccc(F)cc4)CC3)ccc2O1,10.8,-9.4,3.8,1.0,47.9*
Cc1cc(NC(=O)CCCC(=O)NCc2cccs2)no1,5.2,-5.6,11.0,8.5,28.2
CCOc1ccc(C(=O)NCC(=O)OC2CCOC2=O)cc1OCC (stereo unspecified),10.3,-11.3,42.5*,6.3,0.9
CCn1ncc(Br)c1C(=O)Nc1ccn(C23CC4CC(CC(C4)C2)C3)n1,·,·,40.7*,·,·
COc1ccccc1NC(=O)/C(C#N)=C/c1cc([N+](=O)[O-])ccc1N1CCCC1,·,·,3.4,·,·
COc1ccccc1OCCN1CSC(=S)N(C)C1,·,·,34.5*,·,·
CCOc1ccc(CCNC(=O)CN2CCN(Cc3ccccc3C)C2=O)cc1OCC,·,·,3.8,1.4,·
O=C(c1ccccc1)N1CCc2ccccc21,-7.3,5.5,1.9,2.5,12.9
Cc1cc(NC(=O)Cc2cccs2)nn1CC(=O)NCc1ccco1,-7.1,9.8,6.6,5.5,-46.3
NC(=O)[C@@H]1CCCNc2c(I)cc([N+](=O)[O-])cc2C(=O)N[C@@H](CO)C(=O)NCC(=O)N1,·,·,7.8,·,·
CN1C(=O)CS(=O)c2ccc(C(=O)NCCC3=CCCCC3)cc21 (stereo unspecified),-30.6,29.7,10.9,21.2*,17.9
O=C(OCC(=O)N1CCc2ccccc21)c1cccnc1Cl,6.8,-8.4,6.4,3.8,-0.6
Cc1cc(C)cc(NC(=O)CSc2nc3c(c(=O)[nH]2)CN(Cc2ccc(F)cc2)CC3)c1,·,·,10.2,·,·
COc1cccc2cc(C(=O)N3CCCCC3C)c(=O)oc12 (stereo unspecified),8.6,-6.0,2.6,8.0,2.4
O=c1[nH]c(N2CCOCC2)nc2c1CCCC2,11.2,-13.0,22.2,·,-13.8
COc1ccc(C2(CNC(=O)Cc3ccc(OC)c(OC)c3)CCOCC2)cc1,-4.3,4.2,7.6,3.4,-3.8
CC(C)CNC(=O)CC(=O)N/N=C/c1cccs1,·,·,24.7*,·,·
CCN(CC)S(=O)(=O)c1ccc(N=NC2=C(O)CC(C)(C)CC2=O)cc1,·,·,26.8,·,·
O=C(O)CSc1nnc(Cn2nnc3ccccc32)n1CCc1ccccc1,-11.5,12.7,28.3*,6.6,-16.4
SMILES,sEH act,sEH inh,Measles CPE,Calb biofilm kill,cytoskel mod
CCN(CC)c1ccc(/C=N/OC(C)C(=O)Nc2ccc(C)cc2)cc1 (stereo unspecified),·,·,7.7,·,·
Cc1ccccc1OCCCC(=O)Nc1ccccc1C(F)(F)F,-0.9,1.7,4.5,·,-22.4
COc1ccc(N2CCN(C(=O)CCNS(=O)(=O)c3ccc(Br)s3)CC2)cc1,3.3,-1.9,4.0,3.2,3.1
Cc1nn(C)c(C)c1CNC(=O)c1nn2c(c1Cl)NC(c1cccs1)CC2C(F)(F)F (stereo unspecified),1.1,-3.0,12.2,·,23.9
COc1ccc(OC)c(C(=O)c2coc3ccc(O)cc23)c1,-0.6,-0.9,3.4,6.4,61.4*
Cc1cc(N2CCCC(C(=O)Nc3ccc4c(c3)CCC4)C2)n2ncnc2n1 (stereo unspecified),-81.5,81.6*,4.5,5.3,4.4
O=C1C2C3C=CC(C3)C2C(=O)N1Cc1ccc(CN2C(=O)C3C4C=CC(C4)C3C2=O)cc1 (stereo unspecified),2.2,-4.3,37.7*,3.3,3.3
Cc1nn(CC(=O)Nc2ccccc2)c(=O)c2ccccc12,13.7,-8.2,2.1,2.4,·
CC(C)Cn1c(N)c(C(=O)CSc2nnnn2-c2ccc(Cl)cc2)c(=O)n(C)c1=O,·,·,·,4.5,·
CCOc1ccc(Cn2c(O)cc(=O)[nH]c2=O)cc1,19.9,-19.9,6.9,-3.8,-12.0
CC(C)CN1C(=O)c2ccc(C(=O)NCc3ccc4c(c3)OCO4)cc2C1=O,-81.7,81.4*,1.5,7.5,·

# From PubChem
